Hits are enriched below; roughly 0.93% of the tested compounds scored in any of these assays.
HIV TAR-Tat = HIV-1 TAR-Tat binding disruption | HIV-1 TAR RNA, Tat peptide displacement FRET; active compounds read high | z-score (test concentration not listed) | hit rate 0.6% among 100,000 | AID 1259389; active = z-score of 3 or more in at least 2 runs
CDC25B-CDK2 inh = human CDC25B-CDK2/CyclinA binding inhibition; P30305+P24941; HTRF CDC25B-CDK2/CyclinA binding, anti-His/anti-Flag; active compounds read high; z-score (no concentration beside the values); hit rate 0.72% among 94,000; AID 1259370; in the data active = z-score above about 3.2
* marks the source's active call; other numbers are inactive results.

Screening CCN(CC)CCNc1cc(N2CCCC2)c2noc3c2c1C(=O)c1ccccc1-3 returned HIV TAR-Tat -1.02 and CDC25B-CDK2 inh -0.38.
For COc1cc(OC)cc(C(=O)Nc2noc3ccccc23)c1 the results were HIV TAR-Tat 0.69 and CDC25B-CDK2 inh -1.29.
CCOc1ccc(-c2noc(-c3nnn(-c4ccc(F)cc4F)c3N)n2)cc1 was read as HIV TAR-Tat -0.02.
COc1ccc2c(=O)c(-c3cc4c(cc3OC)OCO4)coc2c1 was read as HIV TAR-Tat 20*.
CCOCCCNc1ncc2c(n1)CC(c1ccco1)CC2=O (stereo unspecified) was read as CDC25B-CDK2 inh -0.75.
O=C(CCc1nc2sc3c(c2c(=O)[nH]1)CCCCC3)NCCN1CCOCC1 was read as HIV TAR-Tat 5.5*.
For C(=C\c1nc2ccccc2n1CCOc1ccccc1)/c1ccco1 the results were HIV TAR-Tat -6.2 and CDC25B-CDK2 inh 0.36.
For O=C(Cn1c(=O)c(C(F)(F)F)nc2ccccc21)N1CCN(C2CCCCC2)CC1 the results were CDC25B-CDK2 inh 0.22.
For CCN1CCN(c2cc(Nc3ccc4c(c3)OCO4)c3c4c(onc24)-c2ccccc2C3=O)CC1 the results were HIV TAR-Tat 1.13 and CDC25B-CDK2 inh 1.21.
`Cc1ccc(-c2onc(C)c2C)cc1S(=O)(=O)Nc1cc(F)ccc1F` gave HIV TAR-Tat 2.55.
`O=S(=O)(c1ccc(-c2cnc(C3CC3)o2)s1)N1CCc2ccccc2C1` gave HIV TAR-Tat 1.46.
CCN1CCN(CCCNC(=O)c2sc3nc4n(c(=O)c3c2C)CCCC4)CC1 was read as HIV TAR-Tat 0.63.
CCOC(=O)c1nc2ccccc2[nH]c1=O was read as HIV TAR-Tat -0.31 and CDC25B-CDK2 inh 18.4*.
O=S1(=O)c2ccccc2NC(c2ccc3c(c2)OCO3)N1Cc1ccccc1 (stereo unspecified) was read as CDC25B-CDK2 inh 0.34.
For CN1CSC2=C(C#N)C(c3cccc(OCc4ccccc4)c3)CC(=O)N2C1 (stereo unspecified) the results were HIV TAR-Tat -1.88 and CDC25B-CDK2 inh 3.36*.
`CN1CCN(c2cc(Nc3ccc4c(c3)OCO4)c3c4c(onc24)-c2ccccc2C3=O)CC1` gave HIV TAR-Tat -7.01 and CDC25B-CDK2 inh 10.4*.
For CCC(C)(C)NC(=O)CCS(=O)(=O)c1cc2c(cc1Cl)NC(=O)CO2 the results were HIV TAR-Tat 1.74.
Screening COc1ccc(C2=Nn3c(nnc3-c3ccccc3)SC2C)cc1 (stereo unspecified) returned HIV TAR-Tat 1.54.
For Cc1nn(CC(=O)NCCCN2CCCC2)c(=O)c2c(-n3cccc3)n(-c3ccc(Cl)cc3)nc12 the results were HIV TAR-Tat 0.36.
`Cn1c(SCC(=O)NC2CCCC2)ncc(C(=O)Nc2ccc(F)cc2)c1=O` gave HIV TAR-Tat 0.75.
For CCCN1CCN(c2cc(NCCCOCC)c3c4c(onc24)-c2ccccc2C3=O)CC1 the results were HIV TAR-Tat 6.31* and CDC25B-CDK2 inh 1.86.
Screening COc1nc2ccc(C)cc2cc1-c1noc(-c2ccncc2)n1 returned HIV TAR-Tat 0.7 and CDC25B-CDK2 inh -12.6.
`Cc1cc(C)c2c(C)c(C(=O)N(Cc3ccc(C)o3)C3CCS(=O)(=O)C3)oc2c1` (stereo unspecified) gave HIV TAR-Tat 1.19 and CDC25B-CDK2 inh -1.21.
CC1CC(C)CN(c2nc(N3CCOCC3)nc(N)c2[N+](=O)[O-])C1 (stereo unspecified) was read as HIV TAR-Tat 0.98.
For CCn1c(C2CC(=O)N(CC3CC3)C2)nc2ccccc21 (stereo unspecified) the results were HIV TAR-Tat 0.19 and CDC25B-CDK2 inh -1.13.
For O=C(O)CNc1cc(N2CCCC2)c2noc3c2c1C(=O)c1ccccc1-3 the results were HIV TAR-Tat -5.59 and CDC25B-CDK2 inh 5.47*.
For Cc1occc1-c1nnc2sc(/C=C/c3ccccc3Cl)nn12 the results were HIV TAR-Tat 7.7* and CDC25B-CDK2 inh 1.22.
For COc1ccc(-c2cn(-c3ccc(Br)cc3)c(=S)[nH]2)cc1 the results were CDC25B-CDK2 inh -0.76.
CN(CCO)c1cc(N2CCN(c3ccccn3)CC2)c2noc3c2c1C(=O)c1ccccc1-3 was read as HIV TAR-Tat 0.44 and CDC25B-CDK2 inh -1.18.
Screening C(=C\CSc1ccccn1)/CSc1ccccn1 returned CDC25B-CDK2 inh -1.31.
Screening CN1CSC2=C(C#N)C(c3ccccc3)CC(=O)N2C1 (stereo unspecified) returned HIV TAR-Tat 0.4 and CDC25B-CDK2 inh 4.14.
Cn1cccc1-c1cc2n(n1)CCC(=O)N2CCCC(=O)NCCCN1CCCC1 was read as HIV TAR-Tat -0.8.
`CSc1nc2ccc3nc(NC(=O)c4ccc5c(c4)OCCO5)sc3c2s1` gave CDC25B-CDK2 inh -0.93.
`O=C(O)c1cc(-c2cn[nH]c2-c2ccccc2)nc2ccc3ccccc3c12` gave CDC25B-CDK2 inh 21.9*.
Cc1cc2c(cc3c(SCC(=O)NCc4ccco4)nncn32)o1 was read as HIV TAR-Tat 27.4*.
CCOc1ccccc1CN(CCc1ccc2c(c1)OCO2)Cc1cccnc1 was read as CDC25B-CDK2 inh -0.39.
For O=C(/C=C/c1cccnc1)c1ccc[cH-]1.[Fe+2].c1cc[cH-]c1 the results were CDC25B-CDK2 inh 14.9*.
For O=C(CCc1nc(-c2ccco2)no1)Nc1ccncc1 the results were HIV TAR-Tat 1.17 and CDC25B-CDK2 inh 6.6.
COc1ccc(-c2noc(-c3nnn(-c4ccc(F)c(Cl)c4)c3N)n2)cc1 was read as HIV TAR-Tat 0.83.
`O=c1c(NCCc2ccc(Cl)cc2)c(-c2ccccc2)c1=O` gave HIV TAR-Tat 5.97*.
Screening Cc1cc(=O)[nH]c(SCc2cc(=O)n3c(-c4ccccc4)csc3n2)n1 returned HIV TAR-Tat -0.5 and CDC25B-CDK2 inh 0.35.
Screening CSc1nn2c(=O)c(C)nnc2s1 returned HIV TAR-Tat 1.66.
For CCCN1CCN(c2cc(NCCCC(=O)O)c3c4c(onc24)-c2ccccc2C3=O)CC1 the results were HIV TAR-Tat -5.83 and CDC25B-CDK2 inh -2.
Screening Cc1c(C(=O)O)sc2ncnc(NCCC(C)C)c12 returned HIV TAR-Tat 10.1*.
`COc1cc2occ(-c3cc4c(cc3OC)OCO4)c(=O)c2cc1OC` gave HIV TAR-Tat 0.74.
Cc1cccn2c(=O)c(C(=O)NCc3cccs3)cnc12 was read as HIV TAR-Tat 1.1.
Cc1nnc2c(Nc3ccc(N(C)C)cc3)nc3ccccc3n12 was read as HIV TAR-Tat 0.85 and CDC25B-CDK2 inh 0.17.
For O=C(c1cccs1)N1CCN(CCN2C(=O)c3cccc4cccc(c34)C2=O)CC1 the results were HIV TAR-Tat 1.14 and CDC25B-CDK2 inh 11.8*.
`CC1=C(C(=O)OCC2CCCO2)C(c2ccccc2C)C2=C(CC(C)(C)CC2=O)N1` (stereo unspecified) gave HIV TAR-Tat 5.05* and CDC25B-CDK2 inh -5.53.
O=C(CCc1nnc2ccc(NCCCN3CCCC3=O)nn12)Nc1ccc(F)cc1F was read as HIV TAR-Tat -0.18.
For COc1ccc(/C=C/C(=O)O)cc1OC the results were HIV TAR-Tat 0.69.
CCC(C)(C)NS(=O)(=O)c1ccc2c(c1)N(C(C)=O)CC(C)S2 (stereo unspecified) was read as HIV TAR-Tat 1.05.

Bioassay records (PubChem BioAssay)
